Assay results published in PubChem BioAssay (EPA / NIEHS).
Active and inactive are the calls of the source. How the source made its calls: active means hit-call score of the fitted dose curve at least 0.9, where 1 is the maximum; inactive means score below 0.9.

Columns and labels:
[1] = ATG_GLI_CIS: Attagene CIS-FACTORIAL HepG2 Assay for human Zinc Finger Protein GLI1 (AID 2282945); conditions: HepG2, Attagene cis-factorial reporter mRNA, GLI element; actives raise or lower the signal
Outline: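 Bidirectional curve fits relative to DMSO, using reporter mRNA levels from RT-PCR plus capillary electrophoresis. Cells were HepG2 transiently carrying cis-regulated reporter constructs, harvested 24 h after dosing.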

[2] = molecular target: Bile acid receptor (Homo sapiens) (UniProt Q96RI1); experiment: ATG_IR1_CIS: Attagene CIS-FACTORIAL HepG2 Assay for human Nuclear Receptor Subfamily 1 Group H Member 4 (NR1H4), IR1 submotif (AID 2282946); conditions: IR1 reporter transcription, actives raise or lower the signal
Outline: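 HepG2 cells transiently transfected with multiplexed cis-element reporter units read endogenous transcription factor activity. After 24 h compound exposure, reporter mRNA was quantified by RT-PCR, fluorescent labelling, HpaI digestion and capillary electrophoresis; bidirectional fitting versus DMSO baseline.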

[3] = ATG_GRE_CIS: Attagene CIS-FACTORIAL HepG2 Assay for human Glucocorticoid Response Elements (GRE) (AID 2282947); conditions: HepG2 GRE cis-reporter, Attagene multiplex mRNA; actives raise or lower the signal
Outline: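 Reporter transcripts read by RT-PCR with capillary electrophoresis fluorescence after a 24 h chemical exposure of HepG2 cells transiently transfected with multiple cis-element reporter units. Gain or loss fitted against DMSO.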

[4] = ATG_ISRE_CIS: Attagene CIS-FACTORIAL HepG2 Assay for human Interferon Regulatory Factor 1 (IRF1) binding to an Interferon-Stimulated Response Element (ISRE) (AID 2282948); conditions: HepG2 ISRE cis-reporter (Attagene), mRNA transcription readout; actives raise or lower the signal
Outline: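 Uses HepG2 liver cells transfected with cis-regulated reporters and measures mRNA 24 h post-dosing through RT-PCR, primer-extension labelling and capillary electrophoresis, with DMSO as negative control.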

[5] = ATG_M_32_CIS: Attagene CIS-FACTORIAL HepG2 Assay for M32 Transcription Factor (Internal Marker) (AID 2282949); conditions: HepG2 Attagene cis-factorial M32 reporter, mRNA; actives raise or lower the signal;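 further: background control marker of the multiplexed CIS panel rather than a real target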
Outline: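 HepG2 human liver cells transiently transfected with cis-promoter-driven multiple reporter transcription units, dosed 24 h. Reporter mRNA quantified by RT-PCR, FAM-labelled primer extension, HpaI digest and capillary electrophoresis; bidirectional fit versus DMSO baseline.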

[6] = ATG_M_06_CIS: Attagene CIS-FACTORIAL HepG2 Assay for M06 Transcription Factor (Internal Marker) (AID 2282950); conditions: HepG2 Attagene CIS-FACTORIAL M06 internal marker reporter; actives raise or lower the signal
Outline: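 Fluorescence-labelled RT-PCR products from cis-promoter reporter units, cut with HpaI and resolved by capillary electrophoresis, give the signal. Cells are human HepG2, dosed for 24 h. Serves as background control, fitted relative to DMSO.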

[7] = molecular target: Hypoxia-inducible factor 1-alpha (Homo sapiens) (UniProt Q16665); experiment: ATG_HIF1a_CIS: Attagene CIS-FACTORIAL HepG2 Assay for human Hypoxia Inducible Factor 1 (HIF1A) (AID 2282951); conditions: HepG2 Attagene cis-factorial HIF1a reporter transcription; actives raise or lower the signal
Outline: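 Cis-element reporter constructs were transiently transfected into HepG2 cells, which were treated for 24 h; reporter RNA was reverse-transcribed, amplified, labelled and resolved by capillary electrophoresis.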

[8] = molecular target: Hepatocyte nuclear factor 6 (Homo sapiens) (UniProt Q9UBC0); experiment: ATG_HNF6_CIS: Attagene CIS-FACTORIAL HepG2 Assay for human Hepatocyte Nuclear Factor 6 (HNF6) (AID 2282952); conditions: HepG2 Attagene cis-factorial HNF6 reporter transcription; actives raise or lower the signal
Outline: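 First, HepG2 cells were transfected with the multiplexed cis reporter library and dosed with chemical for 24 h. Next, RNA was reverse-transcribed, PCR-amplified and fluorescently labelled. Finally, HpaI-digested fragments were read by capillary electrophoresis.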

[9] = molecular target: Heat shock factor protein 1 (Homo sapiens) (UniProt Q00613); experiment: ATG_HSE_CIS: Attagene CIS-FACTORIAL HepG2 Assay for human Heat Shock Transcription Factor 1 (HSE) (AID 2282953); conditions: HepG2 HSE cis-reporter, Attagene RNA transcription; actives raise or lower the signal
Outline: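 After a 24 h incubation with test chemical, transfected HepG2 cells were harvested for RNA; reporter transcripts were measured by RT-PCR and capillary electrophoresis. Values reflect gain or loss of signal relative to DMSO.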

[10] = ATG_MRE_CIS: Attagene CIS-FACTORIAL HepG2 Assay for human Metal Responsive Element (MRE) (AID 2282954); conditions: HepG2 MRE cis-reporter transcription, Attagene multiplex; actives raise or lower the signal
Outline: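 Endogenous MRE-dependent transcription read as reporter mRNA in transiently transfected human HepG2 cells at 24 h. RNA reverse-transcribed, PCR-amplified, labelled and resolved by capillary electrophoresis; gain or loss relative to DMSO.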

[11] = ATG_PBREM_CIS: Attagene CIS-FACTORIAL HepG2 Assay for human Phenobarbital-responsive Enhancer Module (PBREM) (AID 2282955); conditions: HepG2 PBREM cis-reporter, Attagene multiplexed transcription; actives raise or lower the signal
Outline: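 Multiplexed cis-reporter readout in human hepatoma HepG2 cells; PBREM-regulated transcript quantified after 24 h exposure by fluorescent RT-PCR fragment analysis. Signal changes up or down fitted relative to DMSO.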

[12] = molecular target: Paired box protein Pax-6 (Homo sapiens) (UniProt P26367); experiment: ATG_Pax6_CIS: Attagene CIS-FACTORIAL HepG2 Assay for human Paired Box 6 (PAX6) (AID 2282956); conditions: HepG2 CIS-FACTORIAL PAX6 reporter transcription, RNA readout; actives raise or lower the signal
Outline: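 DMSO-referenced bidirectional fits of reporter mRNA fluorescence; HepG2 with transient cis-promoter MRTUs, 24 h post-dose, RT-PCR plus capillary electrophoresis detection.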

[13] = ATG_PXRE_CIS: Attagene CIS-FACTORIAL HepG2 Assay for human Pregnane X Receptor Element (PXRE) (AID 2282957); conditions: HepG2 Attagene CIS-FACTORIAL PXRE reporter, mRNA; actives raise or lower the signal
Outline: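 After a 24 h chemical incubation, total RNA from transfected HepG2 cells was reverse-transcribed and reporter cDNA amplified, FAM-labeled, HpaI-digested and sized by capillary electrophoresis. DMSO served as baseline for bidirectional curve fitting.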

[14] = ATG_PPRE_CIS: Attagene CIS-FACTORIAL HepG2 Assay for human Peroxisome Proliferator-activated Response Element (PPRE) (AID 2282958); conditions: HepG2 PPRE cis-element reporter, Attagene transcription factor profiling; actives raise or lower the signal
Outline: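 DMSO served as negative control and baseline for bidirectional curve fitting. Signal came from PPRE-regulated reporter mRNA in HepG2 cells, measured 24 h post-dosing by RT-PCR, 6-FAM primer extension and capillary electrophoresis.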

[15] = ATG_Sox_CIS: Attagene CIS-FACTORIAL HepG2 Assay for human SRY-box transcription factor (SOX) (AID 2282960); conditions: HepG2 Attagene cis-factorial SOX reporter, mRNA; actives raise or lower the signal
Outline: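 Fluorescence-labelled cDNA fragments from reporter transcripts, sized by CE, give the signal. Cells: HepG2, transiently transfected with cis-regulated reporter units. Exposure 24 h; DMSO negative control; bidirectional curve fitting.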

[16] = molecular target: Transcription factor Sp1 (Homo sapiens) (UniProt P08047); experiment: ATG_Sp1_CIS: Attagene CIS-FACTORIAL HepG2 Assay for human Specificity Protein 1 (Sp1) (AID 2282961); conditions: HepG2 Sp1 cis-reporter transcription, actives raise or lower the signal
Outline: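 Chemicals are dosed onto HepG2 cells transfected with multiple cis-promoter reporter constructs, and after 24 h reporter RNA is reverse-transcribed, PCR-amplified and resolved by capillary electrophoresis for fluorescence quantitation; activity is scored up or down against DMSO.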

[17] = ATG_SREBP_CIS: Attagene CIS-FACTORIAL HepG2 Assay for human Sterol Regulatory Element Binding (SREBP) (AID 2282962); conditions: HepG2 Attagene cis-factorial SREBP reporter, mRNA; actives raise or lower the signal
Outline: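 In this cis-format assay, HepG2 liver cells express reporters controlled by promoter elements responsive to native transcription factors. Exposure lasts 24 h; reporter mRNA fluorescence from capillary electrophoresis gives the signal, fitted bidirectionally against DMSO.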

[18] = molecular target: Signal transducer and activator of transcription 3 (Homo sapiens) (UniProt P40763); experiment: ATG_STAT3_CIS: Attagene CIS-FACTORIAL HepG2 Assay for human Signal Transducer and Activator of Transcription 3 (STAT3) (AID 2282963); conditions: HepG2, Attagene cis-factorial STAT3 reporter transcription; actives raise or lower the signal
Outline: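 Readout is reporter transcript quantified by RT-PCR and capillary electrophoresis, with 6-FAM primer extension and HpaI digestion. Total RNA is taken 24 h after dosing transiently transfected HepG2 carrying cis-regulated reporter units. Bidirectional fit against DMSO.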

[19] = ATG_TA_CIS: Attagene CIS-FACTORIAL HepG2 Assay for human TA Basal Promoter (AID 2282964); conditions: HepG2 Attagene CIS-factorial TA basal promoter reporter; actives raise or lower the signal
Outline: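 Multiplexed mRNA reporter assay, HepG2, 24 h. Reporter cDNA amplified, 6-FAM primer-extended, HpaI-cut, CE-sized; DMSO = negative control and baseline.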

[20] = ATG_RORE_CIS: Attagene CIS-FACTORIAL HepG2 Assay for human RAR-related Orphan Receptor Element (RORE) (AID 2282959); conditions: HepG2 Attagene cis-factorial RORE reporter, mRNA; actives raise or lower the signal
Outline: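 Transfect HepG2 with MRTUs; treat 24 h; extract RNA; RT with oligo(dT); PCR with reporter-specific primers; 6-FAM primer extension; HpaI digest 2 h at 37 C; capillary electrophoresis. Fit vs DMSO, bidirectional.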

Measured: AC50

Sequence of Hepatocyte nuclear factor 6 (Homo sapiens) (Q9UBC0 whole entry, looked up, the tested form may be a part): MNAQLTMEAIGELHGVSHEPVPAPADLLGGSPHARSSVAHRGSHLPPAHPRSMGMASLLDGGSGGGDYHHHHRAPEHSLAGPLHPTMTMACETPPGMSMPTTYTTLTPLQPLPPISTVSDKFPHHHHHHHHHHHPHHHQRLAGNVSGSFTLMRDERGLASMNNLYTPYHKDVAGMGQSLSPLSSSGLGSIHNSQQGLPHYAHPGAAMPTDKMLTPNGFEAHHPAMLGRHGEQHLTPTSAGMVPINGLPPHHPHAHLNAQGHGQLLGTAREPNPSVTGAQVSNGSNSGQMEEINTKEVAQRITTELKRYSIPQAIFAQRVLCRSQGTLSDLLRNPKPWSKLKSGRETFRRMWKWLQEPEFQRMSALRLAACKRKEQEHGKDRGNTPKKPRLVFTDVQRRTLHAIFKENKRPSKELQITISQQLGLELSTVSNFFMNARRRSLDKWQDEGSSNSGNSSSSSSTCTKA
Sequence of Transcription factor Sp1 (Homo sapiens) (P08047 whole entry, looked up): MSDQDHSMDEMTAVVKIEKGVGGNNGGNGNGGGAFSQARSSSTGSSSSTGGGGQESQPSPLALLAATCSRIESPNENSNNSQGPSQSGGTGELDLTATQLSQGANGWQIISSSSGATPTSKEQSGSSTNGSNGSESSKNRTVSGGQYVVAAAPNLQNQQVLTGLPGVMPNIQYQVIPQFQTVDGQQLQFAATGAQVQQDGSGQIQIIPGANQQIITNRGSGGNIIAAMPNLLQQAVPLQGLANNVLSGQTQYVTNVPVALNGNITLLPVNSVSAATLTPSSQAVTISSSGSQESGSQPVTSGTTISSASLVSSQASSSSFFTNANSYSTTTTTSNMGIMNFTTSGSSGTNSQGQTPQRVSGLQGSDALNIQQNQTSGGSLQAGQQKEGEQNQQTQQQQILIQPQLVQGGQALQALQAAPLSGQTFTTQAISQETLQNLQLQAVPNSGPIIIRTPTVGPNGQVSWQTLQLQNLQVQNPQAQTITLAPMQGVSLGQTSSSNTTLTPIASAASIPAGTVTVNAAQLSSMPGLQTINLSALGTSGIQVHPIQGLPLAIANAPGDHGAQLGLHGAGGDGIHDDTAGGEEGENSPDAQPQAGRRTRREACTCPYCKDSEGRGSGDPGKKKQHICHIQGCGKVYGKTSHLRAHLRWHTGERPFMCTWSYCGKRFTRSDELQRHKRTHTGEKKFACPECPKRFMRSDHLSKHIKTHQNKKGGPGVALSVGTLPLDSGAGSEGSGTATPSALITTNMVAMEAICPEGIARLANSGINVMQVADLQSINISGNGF
Sequence of Bile acid receptor (Homo sapiens) (Q96RI1 whole entry, looked up): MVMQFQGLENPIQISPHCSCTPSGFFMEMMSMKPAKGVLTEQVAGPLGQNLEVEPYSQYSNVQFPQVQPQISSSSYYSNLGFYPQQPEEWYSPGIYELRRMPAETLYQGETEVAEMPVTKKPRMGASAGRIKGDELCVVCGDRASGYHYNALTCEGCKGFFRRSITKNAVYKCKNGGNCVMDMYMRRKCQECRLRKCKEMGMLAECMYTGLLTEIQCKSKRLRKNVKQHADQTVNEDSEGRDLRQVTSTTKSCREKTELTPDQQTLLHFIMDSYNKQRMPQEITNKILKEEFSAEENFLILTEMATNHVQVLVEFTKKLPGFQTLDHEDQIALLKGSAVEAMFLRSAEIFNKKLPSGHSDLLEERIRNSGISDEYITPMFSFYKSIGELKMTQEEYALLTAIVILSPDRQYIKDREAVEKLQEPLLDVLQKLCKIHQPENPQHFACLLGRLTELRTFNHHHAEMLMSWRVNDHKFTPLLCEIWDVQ
Sequence of Signal transducer and activator of transcription 3 (Homo sapiens) (P40763 whole entry, looked up): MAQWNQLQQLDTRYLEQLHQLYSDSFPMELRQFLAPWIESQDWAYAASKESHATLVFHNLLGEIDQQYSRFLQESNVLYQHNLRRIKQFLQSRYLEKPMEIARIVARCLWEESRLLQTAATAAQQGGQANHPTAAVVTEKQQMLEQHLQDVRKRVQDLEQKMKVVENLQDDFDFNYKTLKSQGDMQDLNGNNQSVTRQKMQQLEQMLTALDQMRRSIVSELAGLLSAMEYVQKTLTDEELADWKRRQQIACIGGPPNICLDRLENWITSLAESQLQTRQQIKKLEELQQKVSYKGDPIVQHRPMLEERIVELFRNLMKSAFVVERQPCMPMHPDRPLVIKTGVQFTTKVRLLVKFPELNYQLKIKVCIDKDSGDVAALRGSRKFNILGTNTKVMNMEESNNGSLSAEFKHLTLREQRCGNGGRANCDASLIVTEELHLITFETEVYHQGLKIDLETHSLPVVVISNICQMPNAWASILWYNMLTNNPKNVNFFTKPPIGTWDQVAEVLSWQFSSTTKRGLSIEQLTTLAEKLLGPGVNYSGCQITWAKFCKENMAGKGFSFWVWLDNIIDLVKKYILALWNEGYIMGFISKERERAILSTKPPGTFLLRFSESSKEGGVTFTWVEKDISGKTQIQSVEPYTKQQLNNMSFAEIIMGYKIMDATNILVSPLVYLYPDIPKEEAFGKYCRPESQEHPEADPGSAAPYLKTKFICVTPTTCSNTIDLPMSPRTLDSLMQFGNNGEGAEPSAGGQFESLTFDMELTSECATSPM
Sequence of Paired box protein Pax-6 (Homo sapiens) (P26367 whole entry, looked up): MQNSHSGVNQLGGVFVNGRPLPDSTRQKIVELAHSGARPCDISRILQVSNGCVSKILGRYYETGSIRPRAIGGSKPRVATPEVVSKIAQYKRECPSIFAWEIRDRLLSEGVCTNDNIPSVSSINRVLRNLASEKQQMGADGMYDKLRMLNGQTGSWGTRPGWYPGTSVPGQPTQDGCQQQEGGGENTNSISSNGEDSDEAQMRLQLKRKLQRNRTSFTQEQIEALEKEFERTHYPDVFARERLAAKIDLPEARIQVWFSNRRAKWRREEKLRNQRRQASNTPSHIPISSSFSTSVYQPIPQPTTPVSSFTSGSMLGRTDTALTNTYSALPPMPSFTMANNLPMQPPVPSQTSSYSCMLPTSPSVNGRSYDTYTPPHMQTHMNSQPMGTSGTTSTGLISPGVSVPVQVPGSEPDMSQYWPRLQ
Sequence of Hypoxia-inducible factor 1-alpha (Homo sapiens) (Q16665 whole entry, looked up): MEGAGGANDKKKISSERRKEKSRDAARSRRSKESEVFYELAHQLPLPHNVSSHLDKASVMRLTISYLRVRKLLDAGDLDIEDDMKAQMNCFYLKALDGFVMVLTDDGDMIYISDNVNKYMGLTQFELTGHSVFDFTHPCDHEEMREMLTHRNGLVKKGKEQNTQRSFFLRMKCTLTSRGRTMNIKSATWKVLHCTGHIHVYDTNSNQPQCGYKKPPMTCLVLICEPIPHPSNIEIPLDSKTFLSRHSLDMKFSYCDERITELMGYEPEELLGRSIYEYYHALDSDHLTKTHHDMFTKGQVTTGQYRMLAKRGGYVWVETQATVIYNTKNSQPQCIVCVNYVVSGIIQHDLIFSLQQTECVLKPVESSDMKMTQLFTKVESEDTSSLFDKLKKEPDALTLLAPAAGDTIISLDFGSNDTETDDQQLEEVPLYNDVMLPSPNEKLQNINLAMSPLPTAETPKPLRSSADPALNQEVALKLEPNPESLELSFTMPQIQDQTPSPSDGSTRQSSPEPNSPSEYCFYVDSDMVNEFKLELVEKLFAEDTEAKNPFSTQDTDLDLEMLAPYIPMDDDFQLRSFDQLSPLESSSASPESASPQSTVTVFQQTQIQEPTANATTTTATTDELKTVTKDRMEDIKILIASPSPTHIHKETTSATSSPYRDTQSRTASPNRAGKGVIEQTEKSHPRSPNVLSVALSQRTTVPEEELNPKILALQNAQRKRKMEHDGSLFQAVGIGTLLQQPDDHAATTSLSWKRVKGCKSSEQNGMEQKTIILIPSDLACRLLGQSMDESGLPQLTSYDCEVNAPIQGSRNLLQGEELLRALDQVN
Sequence of Heat shock factor protein 1 (Homo sapiens) (Q00613 whole entry, looked up): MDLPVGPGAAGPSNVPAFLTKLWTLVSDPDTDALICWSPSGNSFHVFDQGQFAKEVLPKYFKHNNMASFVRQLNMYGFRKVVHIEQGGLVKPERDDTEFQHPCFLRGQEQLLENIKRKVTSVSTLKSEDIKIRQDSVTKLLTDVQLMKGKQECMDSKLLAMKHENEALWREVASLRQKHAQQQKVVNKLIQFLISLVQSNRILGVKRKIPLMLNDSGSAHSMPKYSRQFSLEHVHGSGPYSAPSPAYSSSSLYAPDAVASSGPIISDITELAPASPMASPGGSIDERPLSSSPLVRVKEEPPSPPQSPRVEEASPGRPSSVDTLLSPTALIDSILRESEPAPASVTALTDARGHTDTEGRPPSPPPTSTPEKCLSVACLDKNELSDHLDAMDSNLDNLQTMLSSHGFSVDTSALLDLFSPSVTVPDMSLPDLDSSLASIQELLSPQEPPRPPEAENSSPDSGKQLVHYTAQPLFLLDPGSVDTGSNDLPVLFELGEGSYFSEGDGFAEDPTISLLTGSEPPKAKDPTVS

O=C(c1ccccc1)c1ccc(O)cc1O
active: [13] 48.6 µM
not listed: [20]
inactive: all other assays above

CCCCCCCCCCCCCCCCC
active: [13] 27.2 µM
not listed: [11]
inactive: all other assays above

O=C(O)C(F)(F)OC(F)(F)C(F)(F)OC(F)(F)C(F)(F)OC(F)(F)F
active: [14] 36.4 µM
not listed: [9] | [20]
inactive: all other assays above

O=C(O)C(F)(F)C(F)(F)C(F)(F)OC(F)(F)F
not listed: [9] | [20]
inactive: all other assays above

CCCCCCCCCCCC(=O)Cl
active: [14] 49.9 µM | [17] 41.2 µM
not listed: [11] | [20]
inactive: all other assays above

OCCCCC(F)(F)C(F)(F)C(F)(F)C(F)(F)F
not listed: [9]
inactive: all other assays above

CCN(CC)c1ccc(C=O)c(O)c1
active: [4] 75.4 µM | [10] 52.2 µM
not listed: [11] | [20]
inactive: all other assays above
